Results as given in PubChem BioAssay AID1159580 (chemical genetic matrix, 2015).
“And” between values parts separate entries of the source, which are not always exact repeats. Equal values may be shown once. About 2,000 (36%) of roughly 5,500 compounds were called active. Another 18% or so got no clear call; they are omitted. No stated cut-off is given here; in the data, active means normalized growth mostly below about 0.91 (no sharp cut-off); inconclusive means no clear call, values can overlap the other calls; inactive means mostly above about 0.92. The list shows a part of the results.

Test: chemical genetic growth profiling, strain panel (AID 1159580);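 further: tested at 20 µM; growth read once vehicle control cultures reached saturation at 30 °C; 1 = growth at the plate median or of vehicle wells; lower values mean less growth of the strain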
Conditions: S. cerevisiae deletion strains, growth OD

Measured: normalized growth

COc1cc(O)ccc1C(C)=O
inactive: locus YAL013W, strain DEP1, active compounds read low 0.99 | locus YAL021C, strain ccr4, active compounds read low 1.02 | locus YAL026C, strain drs2, active compounds read low 1.02 | locus YAL030W, strain snc1, active compounds read low 1.01 | locus YBL061C, strain skt5, active compounds read low 1.02 | locus YBR009C, strain hhf1, active compounds read low 1.02 | locus YBR021W, strain FUR4, active compounds read low 1.05 | locus YBR023C, strain chs3, active compounds read low 1.04 | locus YBR171W, strain sec66, active compounds read low 1.01 | locus YBR229C, strain ROT2, active compounds read low 0.958 | locus YBR231C, strain swc5, active compounds read low 1 | locus YBR279W, strain paf1, active compounds read low 1 | locus YCL011C, strain gbp2, active compounds read low 1.03 | locus YCL016C, strain dcc1, active compounds read low 1.03 | locus YCL029C, strain bik1, active compounds read low 0.973 | locus YCL061C, strain MRC1, active compounds read low 1.02 | locus YCL069W, strain vba3, active compounds read low 1.01 | locus YCR088W, strain abp1, active compounds read low 1.02 | locus YDL005C, strain med2, active compounds read low 1.01 | locus YDL035C, strain GPR1, active compounds read low 0.979 | locus YDL040C, strain nat1, active compounds read low 1.01 | locus YDL074C, strain BRE1, active compounds read low 1.03 | locus YDL101C, strain DUN1, active compounds read low 0.974 | locus YDL134C, strain PPH21, active compounds read low 0.977 | locus YDL185W, strain tfp1, active compounds read low 0.97 | locus YDL192W, strain arf1, active compounds read low 0.992 | locus YDR001C, strain nth1, active compounds read low 1.02 | locus YDR069C, strain doa4, active compounds read low 1.02 | locus YDR101C, strain arx1, active compounds read low 1.03 | locus YDR137W, strain rgp1, active compounds read low 1.05 | locus YDR150W, strain NUM1, active compounds read low 0.981 | locus YDR159W, strain sac3, active compounds read low 1.03 | locus YDR162C, strain NBP2, active compounds read low 0.939 | locus YDR195W, strain ref2 1 | locus YDR297W, strain sur2, active compounds read low 1.02 | locus YDR318W, strain mcm21, active compounds read low 0.965 | locus YDR334W, strain swr1, active compounds read low 1.02 | locus YDR335W, strain msn5, active compounds read low 1.01 | locus YDR388W, active compounds read low 0.949 | locus YDR392W, strain spt3, active compounds read low 0.95 | locus YDR502C, strain sam2, active compounds read low 1.02 | locus YEL003W, strain gim4, active compounds read low 1.01 | locus YEL037C, strain rad23, active compounds read low 1.02 | locus YEL061C, strain CIN8 (second series), active compounds read low 1.02 | locus YEL061C, strain CIN8, active compounds read low 0.982 | locus YER015W, strain faa2, active compounds read low 1.03 | locus YER016W, strain bim1, active compounds read low 1.02 | locus YER110C, active compounds read low 0.979 | locus YER111C, strain swi4, active compounds read low 1.02 | locus YER155C, strain BEM2 (second series), active compounds read low 1.02 | locus YER155C, strain BEM2, active compounds read low 0.989 | locus YER167W, strain BCK2, active compounds read low 0.979 | locus YFR010W, strain ubp6, active compounds read low 1.02 | locus YGL078C, strain dbp3, active compounds read low 0.989 | locus YGL086W, strain mad1, active compounds read low 1.02 | locus YGL167C, strain pmr1, active compounds read low 1.02 | locus YGL173C, strain kem1, active compounds read low 1.03 | locus YGL227W, strain vid30, active compounds read low 1.02 | locus YGL240W, strain doc1, active compounds read low 1.01 | locus YGL248W, strain PDE1, active compounds read low 0.952 | locus YGL253W, strain hxk2, active compounds read low 1.02 | locus YGR078C, strain PAC10, active compounds read low 0.952 | locus YGR135W, strain pre9, active compounds read low 0.962 | locus YGR229C, strain SMI1, active compounds read low 1 | locus YGR252W, strain gcn5, active compounds read low 0.961 | locus YHR013C, strain ard1, active compounds read low 1.03 | locus YHR027C, strain rpn1, active compounds read low 1.02 | locus YHR030C, strain SLT2, active compounds read low 0.998 and 1.02 | locus YHR079C, strain IRE1 (second series), active compounds read low 0.99 | locus YHR079C, strain IRE1, active compounds read low 1.01 | locus YHR094C, strain hxt1, active compounds read low 0.973 | locus YHR129C, strain ARP1, active compounds read low 0.987 | locus YHR142W, strain chs7, active compounds read low 1.04 | locus YHR200W, strain rpn10, active compounds read low 0.982 | locus YIL066C, strain RNR3, active compounds read low 0.985 | locus YIL073C, strain SPO22, active compounds read low 0.955 | locus YIL125W, strain kgd1, active compounds read low 0.981 | locus YIR030C, strain dcg1, active compounds read low 0.987 | locus YJL092W, strain hpr5, active compounds read low 1.02 | locus YJL095W, strain BCK1 (second series), active compounds read low 1.02 | locus YJL095W, strain BCK1, active compounds read low 0.942 and 1.02 | locus YJL115W, strain asf1, active compounds read low 1.02 | locus YJL129C, strain trk1, active compounds read low 1.04 | locus YJL134W, strain LCB3, active compounds read low 0.989 | locus YJL154C, strain vps35, active compounds read low 1.02 | locus YJL164C, strain tpk1, active compounds read low 1.03 | locus YJL166W, strain qcr8, active compounds read low 1.01 | locus YJL168C, strain set2, active compounds read low 1.01 | locus YJL187C, strain SWE1 (second series), active compounds read low 0.974 | locus YJL187C, strain SWE1, active compounds read low 1.01
